Data on 63 compounds can be found in PubChem BioAssay (Tox21).

The structures appear in SMILES notation. Several values for one entry are separate records, joined by “and”; a condition that tells them apart may be missing. Equal entries are not always repeated. Results filed as inconclusive are left out. Activity calls are given as the source filed them. Calls come from the whole dose curve; as a rule, active = well fitted cell-killing curve with a large enough effect in the repeat runs; inconclusive = weak or mixed curves, or effect the other way; inactive = flat fitted curve, though single readings scatter.

The nature of assay [1]: cAMP Responsive Elements (CRE) small molecule antagonists, cell-based qHTS assay: qHTS cell viability counter screen (AID 2060913). Note: nearly all actives have a fitted effect of over 40% in size. The following applies: CRE-bla HEK293T viability, CellTiter-Glo luminescence, 5 h; series mostly up to 92.4 µM. Put shortly: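 CRE-bla HEK293T cells were seeded in assay medium with 10% dialyzed FBS, incubated 18 hrs at 37 C, then exposed to compounds plus 0.25 uM final NKH477 for 3 hrs. Viability was read by CellTiter-Glo luminescence after 30 min, in the same wells.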
For orientation: qHTS replaces the single test concentration by a dilution series.

Assay [2] can be described thus: cAMP Responsive Elements (CRE) small molecule agonists, cell-based qHTS assay: qHTS cell viability counter screen (AID 2060914). Note: nearly all actives have a fitted effect of over 50% in size. The following applies: CRE-bla HEK293T viability, CellTiter-Glo luminescence, 5 h; series mostly up to 92.4 µM. Put shortly: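 CRE-bla HEK293T cells in 10% dialyzed FBS medium were exposed to compounds for 3 h at 37C after 18 h plating. CellTiter-Glo was then added in the same wells, and luminescence was read after 30 min at room temperature.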
% is set by controls: 0 for no effect and ±100 for the full control effect; potency is the fitted concentration of half-maximal effect.

For `C=COC(C)=O`, the Potency result in assay [1] and in assay [2] was “inactive” each time.

`COc1c(C(C)(C)C)cc([N+](=O)[O-])c(C)c1[N+](=O)[O-]`: the Potency result in assay [1] and in assay [2] was “inactive” each time.

In the case of `CCC(C(N)=O)N1CCCC1=O` (stereo unspecified), the Potency result in assay [1] and in assay [2] was “inactive” each time.

On to `Nc1ccc2ccccc2c1`, for which the Potency entry in assay [1] and in assay [2] was “inactive” throughout.

As for `CC(Cl)Cl`, the Potency entry in assay [1] and in assay [2] was “inactive” in each case.

As for `O=C1OC(CCN2CCCCC2)OC1(c1ccccc1)c1ccccc1` (stereo unspecified), the Potency result in assay [1] and in assay [2] was “inactive” each time.

`CCC1(CCC(C)C)C(=O)NC(=O)NC1=O`: the Potency entry in assay [1] and in assay [2] was “inactive” in each case.

Regarding `C1CCC(C2CCCCC2)CC1`, the Potency result in assay [1] and in assay [2] was “inactive” in each case.

`C=CCSSCC=C`: the Potency entry in assay [1] and in assay [2] was “inactive” in each case.

Consider `CCC[CH2][Sn]([CH2]CCC)([CH2]CCC)[O]C(=O)c1ccccc1`, for which the values for the Potency in assay [1] and in assay [2] were 5.7 µM (active) and 5.45 µM (active), respectively.

As for `CCNc1nc(NC(C)C)nc(SC)n1`, the Potency entry in assay [1] and in assay [2] was “inactive” each time.

On to `CNCC(O)c1ccc(O)cc1` (stereo unspecified), for which the Potency entry in assay [1] and in assay [2] was “inactive” throughout.

With `CNC(=O)O/N=C/C(C)(C)S(C)(=O)=O`, the Potency entry in assay [1] and in assay [2] was “inactive” each time.

Consider `CC(Cc1ccc(O)cc1)NCC(O)c1cc(O)cc(O)c1` (stereo unspecified), for which the Potency result in assay [1] and in assay [2] was “inactive” in each case.

Turning to `O=C(O)C1C(C(=O)O)C2(Cl)C(Cl)=C(Cl)C1(Cl)C2(Cl)Cl` (stereo unspecified), the Potency entry in assay [1] and in assay [2] was “inactive” in each case.

As to `CN1CSC(=S)N(C)C1`, the Potency entry in assay [1] and in assay [2] was “inactive” in each case.

With `Clc1cccc(N2CCNCC2)c1`, the Potency entry in assay [1] and in assay [2] was “inactive” in each case.

As for `COc1ccc(C=O)cc1`, the Potency entry in assay [1] and in assay [2] was “inactive” each time.

`CCC(C)(C)c1ccc(O)c(C(C)(C)CC)c1`: the Potency in assay [1] is 27.3 µM (active); in assay [2], 30.3 µM (active) and 24.3 µM (active).

As for `NC(=S)c1c(Cl)cccc1Cl`, the Potency entry in assay [1] and in assay [2] was “inactive” throughout.

In the case of `Cn1c(CCCC(=O)O)nc2cc(N(CCCl)CCCl)ccc21`, the Potency entry in assay [1] and in assay [2] was “inactive” throughout.

Turning to `C=CCCl`, the Potency result in assay [1] and in assay [2] was “inactive” throughout.

In the case of `CC(C)(C)NCC(O)c1ccccc1Cl` (stereo unspecified), the Potency entry in assay [1] and in assay [2] was “inactive” throughout.

On to `Clc1ccc(C(OCCN2CCCCC2)c2ccccc2)cc1` (stereo unspecified), for which the Potency entry in assay [1] and in assay [2] was “inactive” each time.

Turning to `CCC1(CC)C(=O)N=C(O)NC1=O`, the Potency entry in assay [1] and in assay [2] was “inactive” each time.

Regarding `CC(Oc1ccc(Oc2ncc(C(F)(F)F)cc2Cl)cc1)C(=O)O` (stereo unspecified), the Potency entry in assay [1] and in assay [2] was “inactive” throughout.

In the case of `CC(Br)C(=O)O` (stereo unspecified), the Potency entry in assay [1] and in assay [2] was “inactive” throughout.

On to `CCCCOP(=O)(O)OCCCC`, for which the Potency result in assay [1] and in assay [2] was “inactive” throughout.

`C#CC(O)(C=CCl)CC` (stereo unspecified): the Potency entry in assay [1] and in assay [2] was “inactive” each time.

Consider `C#CCOC(=O)/C=C(C)/C=C/CC(C)CCCC(C)C` (stereo unspecified), for which the Potency result in assay [1] and in assay [2] was “inactive” throughout.

For the compound `O=C(NC(=O)c1c(F)cccc1F)Nc1cc(Cl)c(F)c(Cl)c1F`, the Potency entry in assay [1] and in assay [2] was “inactive” each time.

Take `CC[C@H](N)c1ccccc1`: the Potency entry in assay [1] and in assay [2] was “inactive” each time.

On to `O=C1C2CC=CCC2C(=O)N1SC(Cl)(Cl)Cl` (stereo unspecified), for which the Potency entry in assay [1] and in assay [2] was “inactive” throughout.

For the compound `CCCCOC(=O)COC(=O)c1ccccc1C(=O)OCCCC`, the Potency entry in assay [1] and in assay [2] was “inactive” throughout.

For the compound `C[C@]12CC[C@H]3[C@@H](CC[C@@]45O[C@@H]4C(O)=C(C#N)C[C@]35C)[C@@H]1CC[C@@H]2O`, the Potency result in assay [1] and in assay [2] was “inactive” each time.

On to `CON(C)C(=O)Nc1ccc(Br)c(Cl)c1`, for which the Potency entry in assay [1] and in assay [2] was “inactive” in each case.

Turning to `CCOC(=O)N(C)C(=O)CSP(=S)(OCC)OCC`, the Potency entry in assay [1] and in assay [2] was “inactive” in each case.

In the case of `C=CC=O`, the Potency entry in assay [1] and in assay [2] was “inactive” in each case.

As to `CC[N+](CC)(CC)CC`, the Potency entry in assay [1] and in assay [2] was “inactive” throughout.

`C=CCC1([C@H](C)CCC)C(=O)NC(=O)NC1=O`: the Potency entry in assay [1] and in assay [2] was “inactive” in each case.

Regarding `Cc1ccc(N(SC(F)(Cl)Cl)S(=O)(=O)N(C)C)cc1`, the Potency entry in assay [1] and in assay [2] was “inactive” in each case.

Turning to `CCCCN(CCCC)C(=S)S`, the Potency entry in assay [1] and in assay [2] was “inactive” in each case.

In the case of `CNC(=O)O/N=C/C(C)(C)S(C)=O` (stereo unspecified), the Potency result in assay [1] and in assay [2] was “inactive” in each case.

As to `C#CCO`, the Potency entry in assay [1] and in assay [2] was “inactive” throughout.

In the case of `CN1CCc2cc(Cl)c(O)cc2[C@H]2c3ccccc3CC[C@@H]21`, the Potency result in assay [1] and in assay [2] was “inactive” in each case.

Regarding `CCCN1CCC[C@@H]2Cc3nc(N)ncc3C[C@H]21`, the Potency entry in assay [1] and in assay [2] was “inactive” throughout.

With `CCN(CC)Cc1nccn1-c1ccc([N+](=O)[O-])cc1C(=O)c1ccccc1Cl`, the Potency entry in assay [1] and in assay [2] was “inactive” in each case.

For the compound `CCC(=O)O[C@@H]1C=C2CCC3C(CCC4(C)C3CC[C@@H]4OC(=O)CC)C2CC1` (stereo partly specified), the Potency result in assay [1] and in assay [2] was “inactive” in each case.

Turning to `CCCCCC[N+](=O)[O-]`, the Potency result in assay [1] and in assay [2] was “inactive” each time.

Take `CC(Cl)C(=O)O` (stereo unspecified): the Potency entry in assay [1] and in assay [2] was “inactive” each time.

On to `CCCCC/C=C\C/C=C\C/C=C\C/C=C\CCCC(=O)NCC(=O)O`, for which the Potency entry in assay [1] and in assay [2] was “inactive” throughout.

As for `Cc1cc(Cl)ccc1N=CN(C)C`, the Potency result in assay [1] and in assay [2] was “inactive” throughout.

Regarding `COS(=O)(=O)c1ccc(C)cc1`, the Potency result in assay [1] and in assay [2] was “inactive” throughout.

On to `Clc1ccc(CSC(Cn2ccnc2)c2ccc(Cl)cc2Cl)cc1` (stereo unspecified), for which the Potency entry in assay [1] and in assay [2] was “inactive” throughout.

As to `Nc1ccccc1C(=O)Oc1ccc2ccccc2c1`, the Potency result in assay [1] and in assay [2] was “inactive” throughout.

As to `COP(=O)(OC)OC=C(Cl)Cl`, the Potency result in assay [1] and in assay [2] was “inactive” throughout.

Consider `CC(O)C(=O)[O][Hg][c]1ccccc1` (stereo unspecified), for which the Potency in assay [1] and in assay [2] was 12.2 µM (active) throughout.

Turning to `C[CH2][Hg][N]1C(=O)C2C(C1=O)C1(Cl)C(Cl)=C(Cl)C2(Cl)C1(Cl)Cl` (stereo unspecified), the viability change, negative = cytotoxic in assay [1] was -25.3% [at 18.9 µM] (inactive). Further, the activity change, negative = cytotoxicity in assay [2] is 14.8% [at 18.9 µM] (inactive).

Take `CCCCCCI`: the Potency result in assay [1] and in assay [2] was “inactive” each time.

As to `CN(C)C(=O)Nc1cccc(C(F)(F)F)c1`, the Potency result in assay [1] and in assay [2] was “inactive” each time.

Turning to `CCCCC(CC)COC(=O)c1c(Br)c(Br)c(Br)c(Br)c1C(=O)OCC(CC)CCCC` (stereo unspecified), the Potency result in assay [1] and in assay [2] was “inactive” each time.

As for `CCCCN(CCCC)N=O`, the Potency result in assay [1] and in assay [2] was “inactive” in each case.

For the compound `Cl/C=C\C[N+]12CN3CN(CN(C3)C1)C2`, the Potency entry in assay [1] and in assay [2] was “inactive” each time.
